Among the data in PubChem BioAssay (NCI) are growth values, retold here.

This is part of a sample that, as a whole, favours compounds with a hit. Of some 83,000 tested, about 20% had one in any assay.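 Testing used 96-well plates and a 48-hour single-concentration exposure. Example: -40 means 40% of the starting cells died.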 Values without a mark were called inactive. Active and inactive are the calls of the source.

The subject of this assay is BT-549 breast. As to the kind of experiment: NCI-60 one-dose screen, 48 h (100 = growth as untreated, 0 = no growth, -100 = all killed). The note with it: 10 µM unless noted. The procedure:
Growth inhibition of the BT-549 human tumor cell line is measured as a screen for anti-cancer activity. Cells are grown in 96 well plates and exposed to the test compound for 48 hours. Compounds are tested at a single concentration, which is 10^-5 M for most compounds. The reported endpoint is percent growth (GI% or GIPRCNT), where numbers from 0 - 100% represent growth inhibition, and numbers from -100% - 0 represent cell death. For example, a value of 40 represents 60% growth inhibition. A value of 0 means no net growth occurred over the course of the experiment. A value of -40 indicates 40% of cells at the beginning of the experiment died by the end of the experiment. A value of -100 means all cells are dead at the end of the experiment.
NCI-60 Human Tumor Cell Lines Screen was performed using the standard one-dose NCI protocol, which is described in more detail at https://dtp.cancer.gov/discovery_development/nci-60/default.htm.
Compounds with GIPRCNT values below 10 were considered active. Activity score was based on GIPRCNT using the following formula: […]
Score is 0 for GIPRCNT values of 100 or above, 50 for GIPRCNT values of 0, and 100 for GIPRCNT values of -100.
For the compound `COc1cccc2c1-c1ccccc1C2=O`, the growth is -0.0616% (active).

Turning to `COc1cc(NCC(=O)Nc2cc(Nc3ccc(C)cc3)ncn2)c(Cl)c(OC)c1Cl`, the growth is 101%.

On to `CCCn1c2cc(OCc3cn(-c4ccc(Cl)cc4)nn3)ccc2c2ccnc(C)c21`, for which the growth was 87.2%.

As to `CC(C)(C)c1nn(-c2ccccc2)c2c1COCN2Cc1ccc(Cl)cc1`, the growth is 122%.

As for `C#C[C@@]1(O)[C@@H](CO)O[C@@H](n2ccc3c(N)ncnc32)[C@@H]1O`, the growth is -8.06% (active).

On to `COC(=O)c1nc(-c2ccccc2)oc1S(=O)(=O)n1nc(-c2ccccc2)cc1N`, for which the growth is 82.2%.

As to `C=C1C(=O)O[C@H]2[C@H]1CC/C(COC(=O)c1cccnc1)=C\CC[C@@]1(C)O[C@@H]21`, the growth is 68.4%.

For `COc1ccc(C(=O)c2cc(OC)c(OC)c(OC)c2)cc1OC(=O)CCl`, the growth is 16.2%.

Take `COc1ccc(-c2[nH]c3ccccc3c2C=C(C#N)C#N)cc1`: the growth is 45.9%.

Take `CC(=O)O[C@@H]1C[C@]2(C)[C@H]3[C@H](O)C[C@@H]4C5=CC(C)(C)CC[C@]5(C)CC[C@@]4(C)[C@]3(C)CC[C@H]2C(C)(C)[C@H]1O`: the growth is 102%.

`CC1=C/C(=N\N=C2/C=C(C)CC(C)(C)C2)CC(C)(C)C1`: the growth is 112%.

Take `O=CN1N=C(c2ccc(F)cc2)CC1c1cccc(Nc2ccnc3cc(C(F)(F)F)ccc23)c1` (stereo not given): the growth was 44.3%.

In the case of `CCCCCCC/C=C/[C@H]1O[C@]23C(=O)C[C@@]4(C[C@@H](OC5OC(CO)C(O)C(O)C5O)C[C@@H]4[C@H]2C=C1C)OC3=O` (stereo not given in full), the growth was -0.665% (active).

On to `COc1cc(-c2csc(NC(=O)Nc3ccc(C(F)(F)F)cc3)n2)cc(OC)c1OC`, for which the growth was -8.1% (active).

As for `CN(C)[C@@H]1C(=O)C(C(N)=O)=C(O)[C@@]2(O)C(=O)C3=C(O)c4c(O)cc(CN5CCc6ccccc6C5)c(Cl)c4C[C@H]3C[C@@H]12`, the growth is -83.3% (active).

Take `O=S(=O)(O)c1ccc(N=NSc2ccc3ccccc3c2)cc1`: the growth is 94%.

Regarding `CCC[S@@](=O)c1ccc2nc(NC(=O)OC)[nH]c2c1`, the growth was 79.1%.

For the compound `C=C1C(=O)O[C@H]2[C@H]1CC/C(COC(=O)c1c[nH]c3ccccc13)=C\CC[C@@]1(C)O[C@@H]21`, the growth was -37.2% (active).

As for `CC1CCN(CCCCCOc2ccc3oc4ccccc4c(=O)c3c2)CC1`, the growth was 80.3%.

As to `CC1(C)CC[C@]2(c3nnc(-c4ccncc4)o3)CC[C@]3(C)C(=CC[C@@H]4[C@@]5(C)CCC(=O)C(C)(C)[C@@H]5CC[C@]43C)[C@@H]2C1`, the growth was 80.3%.

As for `O=C1CC23OC(C(O)c4ccccc4N12)C1C(c2ccccc2)=NOC13` (stereo not given), the growth is 24.6%.

On to `Nc1c(C(=O)Nc2ccccn2)sc2nc3c(cc12)CCCCCC3`, for which the growth was 31%.

Regarding `C=C1C(=O)O[C@H]2[C@H]1CC/C(COC(=O)NCc1nc3ccccc3[nH]1)=C\CC[C@@]1(C)O[C@@H]21`, the growth was 86.7%.

On to `Cc1nccc2c3ccc(OCc4cn(-c5ccc(Cl)cc5)nn4)cc3n(CC(C)C)c12`, for which the growth is 28.3%.

On to `CNC(=O)c1cc(Oc2ccc3c(c2)sc2nc(-c4ccc(NC(C)=O)cc4)cn23)ccn1`, for which the growth was 38.3%.

With `O=C(O)CCNC1CCCCC1`, the growth is 99.6%.

On to `CCN1CCC[C@H]1c1cc(O)c2c(c1OC)C[C@H]1C[C@H]3[C@H](N)C(=O)C(C(N)=O)=C(O)[C@@]3(O)C(=O)C1=C2O`, for which the growth was -3.73% (active).

As for `NC(=O)c1ccc2nc3c(n2c1)C(=O)C(=O)c1ccccc1-3`, the growth was -94.3% (active).

Consider `O=C(Nc1nc(-c2ccccc2)cs1)c1cc(-c2ccc(Br)cc2)nc2ccccc12`, for which the growth was 60.3%.

With `O=C(CCCCCCCCC(=O)Nc1cccc(C2=NCCN2)c1)Nc1cccc(C2=NCCN2)c1`, the growth is 92.2%.

Consider `COc1cc(NCC(=O)Nc2cc(Nc3cccc(C(F)(F)F)c3)ncn2)c(Cl)c(OC)c1Cl`, for which the growth is 88.9%.

With `CCOC(=O)C1=C(C)n2nc(CC#N)c(C#N)c2NC1c1ccc(CC)cc1` (stereo not given), the growth is 85.4%.

As for `CCN1CCN(c2ccc(NC(=O)Nc3nc4ccc(-c5ccccc5OC)cc4s3)cc2)CC1`, the growth was 31.6%.

Regarding `Nc1cc(N)c(S(=O)(=O)O)cc1N=Nc1cc([N+](=O)[O-])ccc1O`, the growth was 105%.

With `COc1cc(/C=C/C(=O)/C=C/c2cc3ccc(Cl)cc3[nH]c2=O)ccc1O`, the growth is 97.5%.

As for `O=C(O)C(C(=O)O)c1cccc2ccccc12`, the growth is 102%.

Regarding `C#CC[C@@H]1C[C@]2(C)[C@H]3CC[C@@H]4[C@H]5[C@H](C(=C)C)CC[C@]5(C(=O)O)CC[C@@]4(C)[C@]3(C)CC[C@H]2C(C)(C)[C@H]1O`, the growth was 29%.

Regarding `COc1ccc2[nH]c(-c3ccccc3)c(C=C(C#N)C#N)c2c1`, the growth was 4.38% (active).

Consider `O=C(NC[C@H](O)CN1CCc2ccccc2C1)c1cc(NC2COC2)ncn1`, for which the growth was 97.8%.

Take `CCCCc1n(Cc2ccc3ccccc3c2)c2ccccc2[n+]1Cc1ccc2ccccc2c1`: the growth was -74% (active).
